# The sample as a whole holds a higher share of hits than the screen did.
# Luciferase inh: qHTS Assay for Inhibitors of Firefly Luciferase. Potency, µM (titrated, usually from 57.1 µM), for the others: at the top dose activity change, negative = inhibition, most hits filed as inhibitors. Luciferin 4-monooxygenase (Photinus pyralis), P08659. purified firefly luciferase, luminescence, 8 min. 72,000 compounds, 2.2% hits; also: potency is read from the fitted curve at half-maximal effect; % is scaled to controls: 0 for no effect and ±100 for the full control effect; nearly all actives have a fitted effect of over 40% in size
# Target sequence (P08659 whole entry, looked up): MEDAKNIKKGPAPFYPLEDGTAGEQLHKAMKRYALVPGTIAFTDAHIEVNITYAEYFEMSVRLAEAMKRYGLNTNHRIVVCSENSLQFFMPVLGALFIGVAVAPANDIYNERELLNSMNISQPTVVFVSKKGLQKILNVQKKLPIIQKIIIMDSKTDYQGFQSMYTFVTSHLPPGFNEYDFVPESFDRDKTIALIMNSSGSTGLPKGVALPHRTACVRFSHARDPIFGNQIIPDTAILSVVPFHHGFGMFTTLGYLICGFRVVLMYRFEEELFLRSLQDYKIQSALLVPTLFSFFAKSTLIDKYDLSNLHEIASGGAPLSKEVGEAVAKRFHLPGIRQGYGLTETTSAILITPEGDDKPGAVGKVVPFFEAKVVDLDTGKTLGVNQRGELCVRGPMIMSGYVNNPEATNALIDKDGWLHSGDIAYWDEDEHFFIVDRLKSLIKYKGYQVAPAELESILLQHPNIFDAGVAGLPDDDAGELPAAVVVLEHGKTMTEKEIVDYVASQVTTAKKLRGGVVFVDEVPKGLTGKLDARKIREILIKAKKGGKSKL
#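 Here, luciferase activity is measured as luminescence following an 8 min room-temperature reaction at 10 uM ATP, pH 7.2. Every library sample is titrated.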
# p53ts 32C kill: qHTS Screen for Compounds that Selectively Target Cancer Cells with p53 Mutations: Cytotoxicity of p53ts Cells at the Permissive Temperature | H1299-p53A138V at 32C, ATP luminescence viability, 24 h | 130,000 compounds, 0.93% hits | Potency, µM (top dose mostly 46.1 µM), inactives show at the top dose activity change, negative = cytotoxicity, actives largely listed as cytotoxic;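 also: potency is read from the fitted curve at half-maximal effect; 0% = DMSO and -100% = full killing by reference compound; nearly all actives have a fitted effect of over 55% in size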
#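 Cells: H1299 p53ts (A138V), 600/well, pre-incubated 16–30 h at 37C. Cpd up to 46 uM, 24 h, 32C. Readout: ATPlite luminescence, 20 min RT. Normalization: DMSO vs tamoxifen 100 uM. AC50 by Hill equation.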
# Imprint erasure: qHTS Assay for Compounds that Induce Erasure of Genomic Imprints; mouse ES Peg3-LacZ reporter, beta-gal luminescence, 40 h; Potency, µM (highest dose often 60.7 µM), without a hit: at the top dose activity change, positive = activation, most hits filed as activators; 110,000 compounds, 0.02% hits; also: potency is read from the fitted curve at half-maximal effect
#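 Gelatin-coated wells received 300 freshly trypsinized female ES cells with a Peg3LacZ-Neo reporter on the maternal allele, then incubated 40 hours at 37C. BetaGlo was added for 5 minutes at room temperature before a single luminescence read.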
# IkB signaling: IkB Signaling. ABC-DLBCL IkBa-CBG/CBR dual luciferase ratio, 4 h; response scale: scaled: untreated 0%, proteasome inhibitor 100%. Potency, µM (top dose mostly 57.1 µM), without a hit: at the top dose IkBa stabilization activation. 110,000 compounds, 0.04% hits. AID 445, 2006; active = well fitted curve in the direction sought with a large enough effect in the signal ratio, not every such curve was filed as active; inconclusive = small, poorly fitted or top-dose-only effect, or a change in a side signal; the % refers to the signal ratio;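 also: potency is read from the fitted curve at half-maximal effect; the direction sought is a rising ratio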
#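 In this assay, an IκBα–CBG68 fusion accumulates when IKK-driven degradation is blocked; native CBR normalizes for cell number. OCI-Ly3 cells were treated 4 h with compound and doxycycline, then green and red light read after Chroma-Glo addition.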
# IMPase cell inh: qHTS Assay for Identifying the Cell-Membrane Permeable IMPase Inhibitors; Inositol monophosphatase 1 (Rattus norvegicus), P97697; inhibition (IP1 accumulation), % at 46.1 µM; CHO-M1 cells, IP1 accumulation, HTRF TR-FRET ratio; 120,000 tested, under 10 active; active = well fitted curve in the direction sought with a large enough effect in the signal ratio, not every such curve was filed as active; inconclusive = small, poorly fitted or top-dose-only effect, or a change in a side signal; inactive = no such curve, though single readings can be large or run the other way; the % refers to the signal ratio;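 also: cells stimulated with carbachol in lithium chloride buffer; plate controls were DMSO basal wells for no effect and reference inhibitor wells for full effect; higher means more IMPase inhibition seen as more IP1 and lower FRET ratio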
#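 CHO-M1 cells (CHO stably expressing M1 receptor), compound up to 46 uM final, stimulated with carbachol (50 uM as added) in buffer with 50mM LiCl, pH 7.4, 30 min at 37C. Cytosolic IP1 read by TR-FRET; AC50 from Hill fits.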
# p53ts 39C tox: qHTS Screen for Compounds that Selectively Target Cancer Cells with p53 Mutations: Cytotoxicity of p53ts Cells at the Nonpermissive Temperature; H1299-p53A138V viability at 39C, ATP luminescence, 24 h; Potency, µM (highest dose often 46.1 µM), without a hit: top-dose activity change, negative = cell killing, hits mostly cytotoxic; 130,000 compounds, 1.5% hits; AID 902, 2007; also: potency is read from the fitted curve at half-maximal effect; % is scaled to controls: 0 for no effect and ±100 for the full control effect; nearly all actives have a fitted effect of over 55% in size
# Starred values were filed as active, the others as inactive; ? = inconclusive; . = no result shown; [ ] = remark or other dose. Unless noted, calls follow the shape of the dose curve; as a rule, active = well fitted curve in the direction sought with a large enough effect; inconclusive = small, poorly fitted or top-dose-only effect, or another doubt; inactive = no such curve, though single readings can be large; an effect the other way counts as inactive or inconclusive.
SMILES,Luciferase inh,p53ts 32C kill,Imprint erasure,IkB signaling,IMPase cell inh,p53ts 39C tox
COc1ccc(NC(=O)Nc2cc(C)ccn2)cc1,1.6µM*,7.9µM*,-53%,3%,.,6.3µM*
Cc1cccc(CSc2ncc(Cl)c(C(=O)Nc3nc4ccc(F)cc4s3)n2)c1,.,15%,20%[10.9 µM],1%,.,-25%
O=C(Nc1ccc(F)c(F)c1)c1cc(S(=O)(=O)NC2CCCCCC2)ccc1F,.,-13%,-8%[10.9 µM],?,.,-14%
CCc1ccccc1OC[C@@H](O)CN[C@H]1CCCc2ccccc21,-14%,32µM*,-53%,?,-5,20µM*
COc1c2c(nc3ccccc13)O[C@@H]([C@@](C)(O)CO)C2,1%,9%,.,-7%,-2,11%
COc1ccc(NC(=O)c2oc3ccc4c(c3c2C)C(=O)CC(C)(C)O4)cc1OC,.,10µM*,?,?,.,4µM*
O=C(COC(=O)c1ccc(Cl)s1)c1cc2ccccc2o1,.,.,.,.,1,.
CCN1CCN(Cc2ccc(NC(=O)Nc3ccccc3OC)cc2)CC1,?,7.9µM*,2%,3%,6,10µM*
O=[N+]([O-])c1ccc(OCCN2CCCCCC2)cc1,.,.,.,.,0,1%
O=C(/C=C/Nc1ccccc1Br)c1ccccn1,0.1µM*,0.79µM*,-94%,?,7,1.3µM*
CCOc1ccc2nc(N3CCN(C(=O)c4ccc(S(=O)(=O)CC)cc4)CC3)sc2c1,.,2%,15%[10.9 µM],?,.,-5%
CCc1cccc(NC(=O)c2oc3ccc4c(c3c2C)C(=O)CC(C)(C)O4)c1,.,?,-26%[10.9 µM],-3%,.,6.3µM*
CC(=O)O[C@H]1CC[C@@]2(C)[C@@H](CC[C@@]3(C)[C@H]2C(=O)C=C2[C@H]4C[C@](C)(C(=O)OCCN5CCCCC5)CC[C@]4(C)CC[C@@]23C)C1(C)C,2%[11.4 µM],.,.,2%[11.4 µM],.,.
COc1ccc(-c2nc(-c3ccc(Br)o3)no2)cc1OC,-7%,-2%,-24%,-1%,-8,-1%
Cc1ccc2scc(N3CCCCC3)c(=O)c2c1,.,13µM*,-7%[10.9 µM],31%,.,16µM*
CC1CCC2C(=O)OC(COc3ccc(C(C)(C)C)cc3)CN2C1c1ccc(Br)cc1 (stereo unspecified),.,4%[9.22 µM],.,.,.,-1%[9.22 µM]
O=c1oc2c3c4c(cc2cc1-c1nc2ccccc2[nH]1)CCCN4CCC3,2µM*,?,-41%,?,.,?
O=C(Nc1c(-c2ccc(F)cc2)nc2ccccn12)c1ccccc1F,.,-3%,-8%[10.9 µM],1%,.,-10%
Cc1ccnc(NC(=O)Nc2ccc(F)cc2)c1,10µM*,?,-61%,?,8,?
Cc1c(-c2ccc(O)cc2)nn(-c2ccc(O)cc2)c1-c1ccc(OCCN2CCCCC2)cc1,-1%,?,-22%,?,11,32µM*
COc1ccc([C@@H]2CC(=O)c3c(O)cc(O[C@@H]4O[C@@H](CO[C@@H]5O[C@@H](C)[C@@H](O)[C@@H](O)[C@H]5O)[C@@H](O)[C@@H](O)[C@H]4O)cc3O2)cc1O,1%[11.4 µM],.,.,-1%[11.4 µM],.,.
CN(C)c1ccc(NC(=O)Nc2cccc(Cl)c2)cc1,10µM*,-23%,-69%,1%,4,?
CC(C)[C@H]1C(=O)C(C(N)=O)=C(O)[C@]2(O)C(=O)C3=C(O)c4c(O)ccc(N(C)C)c4C[C@H]3C[C@@H]12,-7%,-11%,.,0%,1,8%
C=C1CC[C@@H]2O[C@]2(C)CC[C@@H]2[C@H]1CC2(C)C,1%[11.4 µM],.,.,0%[11.4 µM],.,.
Cc1ccccc1N=C1NC(=O)CS1,1%,-4%,-2%,1%,4,-10%
SMILES,Luciferase inh,p53ts 32C kill,Imprint erasure,IkB signaling,IMPase cell inh,p53ts 39C tox
Cc1cccc2c1-c1sc(C(=O)Nc3cccc([N+](=O)[O-])c3C)cc1CO2,.,.,.,.,-3,.
CC(=O)Nc1ccc(N/C=C/C(=O)c2ccc(C)o2)cc1,16µM*,-28%,?,0%,4,-22%
COc1ccc(C(=O)Nc2nc(-c3cccs3)cs2)cc1,16µM*,-15%,-16%,?,6,-25%
Cc1ccccc1NC(=O)Nc1nc2ccc(S(C)(=O)=O)cc2s1,.,.,.,.,-5,-9%
CN1CCN(Cc2nc3c(c(=O)n(C)c(=O)n3C)n2Cc2ccccc2Cl)CC1,13µM*,?,-16%,?,.,?
O=c1oc2c(CN3CCCCC3)c(O)ccc2cc1-c1nc2ccccc2[nH]1,-22%,-6%,-13%,-1%,-9,-16%
CC(C)c1ccc2oc(-c3ccc(N)cc3)nc2c1,1.3µM*,6.3µM*,-53%,?,-11,6.3µM*
CCN1C(=S)SC(=O)C1=C1C=C(C)N(Cc2ccco2)C(C)=C1,10µM*,7%,-31%,-3%,14,-1%
CCC(=O)Nc1ccc2oc(-c3ccccc3Br)nc2c1,?,?,-29%,0%,-2,-30%
CCOC(=O)c1ccc(NC(=O)C(CC)Sc2nnc3c4ccccc4n(C)c3n2)cc1 (stereo unspecified),.,5%,-6%[10.9 µM],?,1,10%
COc1cc(NC(=O)c2cc(-c3cccc(O)c3)on2)cc(OC)c1OC,-2%,1%,-20%,12%,3,-13%
CSc1ccc(NC(=O)Nc2cc(C)ccn2)cc1,2.5µM*,-28%[9.22 µM],-15%[10.9 µM],4%[11.4 µM],.,?
O=C(Nc1ccc2ccccc2c1)c1cccnc1,13µM*,-29%,-44%,6%,-1,-28%
O=C(N1CCOCC1)N1CCN(c2nc(-c3ccc(F)cc3)cs2)CC1,16µM*,-25%,-18%,-1%,-6,-30%
O=C(CCCc1ccccc1)c1ccc2c(c1)OCCO2,.,7.9µM*,.,.,1,11µM*
Cc1ccccc1Nc1ncnc2c1cnn2-c1ccccc1,13µM*,-25%,-17%,?,1,9%

# Assay outcomes as filed in PubChem.
